Our source for the AC50 and outcome values is PubChem BioAssay (EPA / NIEHS).

“And” between values parts separate entries of the source, which are not always exact repeats. Identical values can stand only once. The source holds several records for some structures; these can differ, active in one and inactive in another. The source made the active and inactive calls. The calls were made as follows: active = hit-call score of the fitted dose curve at least 0.9, where 1 is the maximum; inactive = score below 0.9.

Usually AC50 stands for the concentration at which the activity in the assay is half-maximal.

Read-out in this test: Macrophage colony-stimulating factor (MCSF), CSF1 (gene 1435)
Briefly: BSK_LPS_MCSF: BioMAP Diversity Plus: LPS Assay for Macrophage colony-stimulating factor (MCSF) Biomarker Activity (AID 2283083). The note with it: primary human HUVEC with PBMC; actives raise or lower the signal. As for the experimental part: BSK_LPS is a cell-based, multiplexed-readout assay that uses umbilical vein endothelium and peripheral blood mononuclear cells, a human vascular primary cell co-culture, with measurements taken at 24 hours after chemical dosing in a 96-well plate.BSK_LPS_MCSF is an assay component measured in the BSK_LPS assay. It measures M-CSF antibody related to regulation of gene expression using ELISA technology.Data from the assay component BSK_LPS_MCSF was analyzed into 1 assay endpoint. This assay endpoint, BSK_LPS_MCSF, was analyzed with bidirectional fitting relative to DMSO as the negative control and baseline of activity. Using a type of binding reporter, gain or loss-of-signal activity can be used to understand changes in the signaling as they relate to the gene CSF1. Furthermore, this assay endpoint can be referred to as a primary readout, because this assay has produced multiple assay endpoints where this one serves a signaling function. To generalize the intended target to other relatable targets, this assay endpoint is annotated to the cytokine intended target family, where the subfamily is colony stimulating factor.
The levels of cell surface (or secreted, indicated by the prefix "s") biomarker endpoints were measured by ELISA. Overt cytotoxicity to cells in confluent adherent cultures (all systems other than the BT system) was assessed by measuring total protein levels using sulforhodamine B (SRB) staining in parallel cultures at the time of biomarker measurements, indicated as SRB endpoints. For proliferation assays for adherent cell types, individual cell types are cultured at sub-confluence and relative cell numbers quantified by SRB staining at time points optimized for each system (48 h: 3C and CASM3C systems; 72 h: BT and HDF3CGF systems; 96 h: SAg system). SRB was performed by staining cells with 0.1% SRB after fixation with 10% TCA and reading wells at 560 nm.Viability and proliferation of PBMC (T cells) was quantified by Alamar Blue reduction for the SAg and BT systems. For PBMC viability (referred to as PBMC Cytotoxicity within the assay endpoint names), cells were plated (75,000/well in a 96-well plate) and then chemical samples added for 1 h before addition of activators, SEB and TSST-1 (20 ng/mL final concentration each). Cells were incubated for 90 h. Then, Alamar Blue (20 uL/well) (Invitrogen, Cat DAL1100) was added for 6 h, and the plates were read with a fluorescence microplate reader at 546/580 nm (excitation/emission). For PBMC proliferation, cells were plated and activated as above but incubated for only 16 h prior to addition of Alamar Blue. Plates were read after 6 h.
For the compound `Oc1c(Cl)cc(Cl)c(Cl)c1Cl`, the AC50 was 26 µM (active).

As for `CC(C)c1cccc(C(C)C)c1N`, the outcome was inactive.

`CC1(C)CC(O)CC(C)(C)N1[O]`: the outcome was inactive.

For the compound `O=C1CCCCCCCCCCCN1`, the outcome was inactive.

As for `CCCCCCOC(=O)CCCCC(=O)OCCCCCC`, the result was inactive.

On to `CC/C=C\CCOC(=O)c1ccccc1O`, for which the AC50 is 33 µM (active).

As to `Oc1ccc(/C=C/c2cc(O)cc(O)c2)cc1`, the outcome was inactive.

For `CCNc1nc(NC(C)(C)C)nc(OC)n1`, the result was inactive.

As to `Oc1ccccc1Cc1ccccc1O`, the outcome was inactive.

Take `C=CC(=O)OCC(C)OCC(C)OCC(C)OC(=O)C=C` (stereo not given): the AC50 was 10 µM (active).

Turning to `O=C(Oc1ccccc1)c1ccccc1C(=O)Oc1ccccc1`, the result was inactive.

As to `CCCCCCCCCCCC(C)=O`, the result was inactive.

As for `CC/C=C\C/C=C\C/C=C\CCCCCCCC(=O)OC`, the AC50 was 17.5 µM (active).

On to `CCCCCCCCC(CO)CCCCCC` (stereo not given), for which the result was inactive.

As for `CC(C)CCCCCOC(=O)CS`, the result was inactive.

Take `CCCCCCCCCCCC(=O)N(C)CC(=O)O`: the outcome was inactive and the AC50 is 5.86 µM (active).

For the compound `Nc1ccc(C(=O)O)cc1`, the outcome was inactive.

With `CC1=CC=C(C(C)C)CC1`, the outcome was inactive.

For the compound `c1ccc2sc(SSN3CCOCC3)nc2c1`, the AC50 was 12.2 µM (active).

Take `Fc1ccc(Br)cc1`: the result was inactive.

Turning to `O=C(Cl)c1c(Cl)c(Cl)c(C(=O)Cl)c(Cl)c1Cl`, the result was inactive.

Turning to `CC(CCC(=O)O)(c1ccc(O)cc1)c1ccc(O)cc1`, the outcome was inactive.

With `CCCCCC1=CCCC1=O`, the outcome was inactive.

`CC=C(C)C=CC=C(C)C`: the outcome was inactive.

In the case of `CC(C)[N+](C)(CCOC(=O)C1c2ccccc2Oc2ccccc21)C(C)C`, the result was inactive.

`CC(C)C(=O)OCCc1ccccc1`: the result was inactive.

Consider `C1CNCCN1`, for which the result was inactive.

Consider `C=CC(=O)NC(C)(C)C`, for which the result was inactive.

Turning to `CCC1(C)C(=O)N(Cl)C(=O)N1Cl` (stereo not given), the outcome was inactive.

For the compound `CCCCC1C(=O)N(c2ccccc2)N(c2ccccc2)C1=O`, the result was inactive.

With `COC(OC)(C(=O)c1ccccc1)c1ccccc1`, the result was inactive.

Regarding `COc1ccc(C(=O)c2ccccc2)c(O)c1`, the result was inactive.

`CC=C(C)C(C)=O`: the outcome was inactive.

For `C[N+](C)(C)CCCNS(=O)(=O)C(F)(F)C(F)(F)C(F)(F)C(F)(F)C(F)(F)C(F)(F)C(F)(F)C(F)(F)F`, the AC50 is 46.7 µM (active) and 52.8 µM (active).

Turning to `Clc1cc(Cl)c(Cl)c(Cl)c1Cl`, the result was inactive.

Take `CCOC(=O)/C=C\C(=O)OCC`: the outcome was inactive.

For `CC(c1cc(C(C)(C)C)cc(C(C)(C)C)c1O)c1cc(C(C)(C)C)cc(C(C)(C)C)c1O`, the outcome was inactive.

Consider `O=C(O)C(F)(F)C(F)(F)C(F)(F)C(F)(F)C(=O)O`, for which the result was inactive.

Turning to `C=CC(=O)OCCCCCCCC(C)C`, the result was inactive.
